Screen size: about 5,500 compounds; about 2,000 (36%) were called active. Not shown: some 18% with an inconclusive outcome. No stated cut-off is given here; in the data, active means normalized growth mostly below about 0.91 (no sharp cut-off); inconclusive means no clear call, values can overlap the other calls; inactive means mostly above about 0.92. The list shows a part of the results.
Test: chemical genetic growth profiling, strain panel (AID 1159580);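 further: tested at 20 µM; growth read once vehicle control cultures reached saturation at 30 °C; 1 = growth at the plate median or of vehicle wells; lower values mean less growth of the strain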
Conditions: growth OD

Measured: normalized growth

O=C(O)CCC(=O)c1ccc(-c2ccccc2)cc1
inactive: S. cerevisiae deletion strains, locus YKL068W, active compounds read low 1 | S. cerevisiae deletion strains, locus YKL085W, strain MDH1 (second series), active compounds read low 0.939 | S. cerevisiae deletion strains, locus YKL085W, strain MDH1, active compounds read low 0.939 | S. cerevisiae deletion strains, locus YKL160W, strain elf1, active compounds read low 0.961 | S. cerevisiae deletion strains, locus YKL190W, strain CNB1, active compounds read low 0.996 | S. cerevisiae deletion strains, locus YKR001C, strain vps1, active compounds read low 0.92 | S. cerevisiae deletion strains, locus YKR026C, strain gcn3, active compounds read low 0.944 | S. cerevisiae deletion strains, locus YKR091W, strain srl3, active compounds read low 0.979 | S. cerevisiae deletion strains, locus YLL001W, strain dnm1, active compounds read low 0.947 | S. cerevisiae deletion strains, locus YLL026W, active compounds read low 0.989 | S. cerevisiae deletion strains, locus YLL041C, strain sdh2, active compounds read low 0.979 | S. cerevisiae deletion strains, locus YLR027C, strain aat2, active compounds read low 0.978 | S. cerevisiae deletion strains, locus YLR039C, strain RIC1, active compounds read low 0.855 | S. cerevisiae deletion strains, locus YLR058C, strain SHM2, active compounds read low 0.978 | S. cerevisiae deletion strains, locus YLR102C, strain apc9, active compounds read low 0.981 | S. cerevisiae deletion strains, locus YLR113W, strain HOG1, active compounds read low 0.865 | S. cerevisiae deletion strains, locus YLR221C, strain rsa3, active compounds read low 0.997 | S. cerevisiae deletion strains, locus YLR258W, strain gsy2, active compounds read low 1 | S. cerevisiae deletion strains, locus YLR262C, strain YPT6, active compounds read low 0.821 | S. cerevisiae deletion strains, locus YLR268W, strain sec22, active compounds read low 0.894 | S. cerevisiae deletion strains, locus YLR320W, strain mms22, active compounds read low 1.01 | S. cerevisiae deletion strains, locus YLR330W, strain CHS5, active compounds read low 0.994 | S. cerevisiae deletion strains, locus YLR342W, strain FKS1 (second series), active compounds read low 0.986 | S. cerevisiae deletion strains, locus YLR342W, strain FKS1, active compounds read low 0.934 | S. cerevisiae deletion strains, locus YLR357W, strain rsc2, active compounds read low 0.903 | S. cerevisiae deletion strains, locus YLR370C, strain arc18, active compounds read low 0.984 | S. cerevisiae deletion strains, locus YLR371W, strain rom2, active compounds read low 0.962 | S. cerevisiae deletion strains, locus YLR384C, strain iki3, active compounds read low 0.964 | S. cerevisiae deletion strains, locus YLR418C, strain cdc73, active compounds read low 0.902 | S. cerevisiae deletion strains, locus YML016C, strain PPZ1, active compounds read low 0.988 | S. cerevisiae deletion strains, locus YML032C, strain rad52, active compounds read low 0.938 | S. cerevisiae deletion strains, locus YML120C, strain ndi1, active compounds read low 0.971 | S. cerevisiae deletion strains, locus YML124C, strain tub3, active compounds read low 0.981 | S. cerevisiae deletion strains, locus YMR058W, strain fet3, active compounds read low 0.978 | S. cerevisiae deletion strains, locus YMR078C, strain ctf18, active compounds read low 0.963 | S. cerevisiae deletion strains, locus YMR125W, strain sto1, active compounds read low 0.979 | S. cerevisiae deletion strains, locus YMR129W, active compounds read low 0.987 | S. cerevisiae deletion strains, locus YMR205C, strain PFK2, active compounds read low 0.974 | S. cerevisiae deletion strains, locus YMR223W, strain ubp8, active compounds read low 0.974 | S. cerevisiae deletion strains, locus YMR231W, strain pep5, active compounds read low 0.972 | S. cerevisiae deletion strains, locus YMR263W, strain SAP30, active compounds read low 0.972 | S. cerevisiae deletion strains, locus YMR307W, strain GAS1, active compounds read low 0.939 | S. cerevisiae deletion strains, locus YNL067W, strain RPL9B, active compounds read low 0.957 | S. cerevisiae deletion strains, locus YNL071W, strain lat1, active compounds read low 0.951 | S. cerevisiae deletion strains, locus YNL128W, strain TEP1, active compounds read low 0.982 | S. cerevisiae deletion strains, locus YNL153C, strain GIM3, active compounds read low 0.985 | S. cerevisiae deletion strains, locus YNL209W, strain ssb2, active compounds read low 0.993 | S. cerevisiae deletion strains, locus YNL233W, strain BNI4, active compounds read low 0.97 | S. cerevisiae deletion strains, locus YNL248C, strain rpa49, active compounds read low 0.993 | S. cerevisiae deletion strains, locus YNL250W, strain rad50, active compounds read low 0.977 | S. cerevisiae deletion strains, locus YNL307C, strain MCK1, active compounds read low 0.963 | S. cerevisiae deletion strains, locus YNL322C, strain KRE1 (second series), active compounds read low 0.97 | S. cerevisiae deletion strains, locus YNL322C, strain KRE1, active compounds read low 0.998 | S. cerevisiae deletion strains, locus YNR049C, strain mso1, active compounds read low 0.987 | S. cerevisiae deletion strains, locus YNR052C, strain pop2, active compounds read low 0.972 | S. cerevisiae deletion strains, locus YOL006C, strain TOP1, active compounds read low 0.889 | S. cerevisiae deletion strains, locus YOL012C, strain htz1 0.779 | S. cerevisiae deletion strains, locus YOL147C, strain pex11, active compounds read low 0.98 | S. cerevisiae deletion strains, locus YOR001W, strain rrp6, active compounds read low 0.955 | S. cerevisiae deletion strains, locus YOR061W, strain CKA2, active compounds read low 0.956 | S. cerevisiae deletion strains, locus YOR069W, strain VPS5, active compounds read low 0.987 | S. cerevisiae deletion strains, locus YOR070C, strain gyp1, active compounds read low 0.988 | S. cerevisiae deletion strains, locus YOR080W, strain dia2, active compounds read low 0.979 | S. cerevisiae deletion strains, locus YOR083W, strain WHI5, active compounds read low 0.953 | S. cerevisiae deletion strains, locus YOR106W, strain vam3, active compounds read low 0.935 | S. cerevisiae deletion strains, locus YOR136W, strain idh2, active compounds read low 0.968 | S. cerevisiae deletion strains, locus YOR144C, strain elg1, active compounds read low 0.972 | S. cerevisiae deletion strains, locus YOR184W, strain ser1, active compounds read low 0.905 | S. cerevisiae deletion strains, locus YOR265W, strain rbl2, active compounds read low 0.996 | S. cerevisiae deletion strains, locus YOR270C, strain vph1, active compounds read low 0.95 | S. cerevisiae deletion strains, locus YOR290C, strain snf2, active compounds read low 0.978 | S. cerevisiae deletion strains, locus YOR316C, strain cot1, active compounds read low 0.984 | S. cerevisiae deletion strains, locus YPL051W, strain arl3, active compounds read low 0.958 | S. cerevisiae deletion strains, locus YPL055C, strain LGE1, active compounds read low 0.973 | S. cerevisiae deletion strains, locus YPL078C, strain atp4, active compounds read low 0.941 | S. cerevisiae deletion strains, locus YPL106C, strain sse1, active compounds read low 1.06 | S. cerevisiae deletion strains, locus YPL240C, strain hsp82, active compounds read low 0.999 | S. cerevisiae deletion strains, locus YPL241C, strain CIN2, active compounds read low 0.996 | S. cerevisiae deletion strains, locus YPR119W, strain clb2, active compounds read low 0.972 | S. cerevisiae deletion strains, locus YPR141C, strain kar3, active compounds read low 1.01 | S. cerevisiae deletion strains, locus YPR163C, strain tif3, active compounds read low 0.967 | S. cerevisiae deletion strains, locus YPR167C, strain met16, active compounds read low 0.967 | S. cerevisiae deletion strains, strain wtn01, active compounds read low 0.932 | S. cerevisiae strains, strain wild type, active compounds read low 0.99
active: S. cerevisiae deletion strains, locus YKL009W, strain mrt4, active compounds read low 0.799 | S. cerevisiae deletion strains, locus YLR262C, strain YPT6 (second series), active compounds read low 0.765 | S. cerevisiae deletion strains, locus YNL183C, strain NPR1, active compounds read low 0.724 | S. cerevisiae deletion strains, locus YNL271C, strain bni1, active compounds read low 0.909 | S. cerevisiae deletion strains, locus YNL298W, strain CLA4, active compounds read low 0.826 | S. cerevisiae deletion strains, locus YOR231W, strain MKK1, active compounds read low 0.724 | S. cerevisiae deletion strains, locus YPL256C, strain CLN2, active compounds read low 0.78
